This passage reports z-score results from PubChem BioAssay AID1508600 (Functional Genomics Laboratory (NCATS/FGL), 2020).

The whole screen tested about 53,000 sequences, of which about 3,700 (7%) were called active.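 The calls were made as follows: active = gene knockdowns whose robust z-score for IL-1 alpha signal is at least 2 or at most -2, so actives lie on both sides; inactive = the rest.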 The entries come from a sample that favours actives as a whole.

A short description of this test: Components of the Cytosolic LPS Sensing Pathway: Gene Identification via Genome-wide siRNA Screen.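 Also: robust z of the log signal after scaling to non-targeting control siRNA wells of the plate.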 The following applies: RAW264.7 macrophages, IL-1a HTRF, actives lie on both sides, screened at 100 nM (by protocol), cells primed 5 h with Pam3CSK4 first. Put shortly: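 Knockdown: 100 nM siRNA, 48h, RAW264.7. Stimulation: Pam3CSK4 5 h, then LipidA via TransIT-TKO 24 h. Output: supernatant IL-1a HTRF, negative-control-normalized, log robust z-score; viability by CellTiter-Glo.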
A general note: Time-resolved FRET reads energy transfer from a long-lived donor to a nearby acceptor.
With GCAGCAGUGAAAUAGCUUCTT against Eya1, the z-score was -0.643 (inactive).
Take GGCCGAGUACAAACGUGGATT against Atg9a: the z-score was 2.77 (active).
For the sequence GGUAUAUGGAACCAUGGGATT against Psmb9, the z-score was -0.565 (inactive).
The figure for GGGAUGGAGGAGGAGCUUATT against Bad is 0.86 (inactive); for GGCCUUCACUGGUUAAAAUTT against Ankrd6 it is 0.0966 (inactive).
For GCAACUUACUUGAUCUGAATT against Ap2b1, the z-score is -0.292 (inactive).
As for GGAUAGACAGAAAUUCUCATT against Flot1, the z-score is 1.43 (inactive).
With GCUAUGAAGAAAAAUCGGATT against Mettl21e the figure was 0.362 (inactive).
With GGACCUAUUACCUCAAUGATT against Spatc1l the figure was -2.59 (active).
With GGCCAAAAGUAUGAAAGUATT against Tspan1 the figure was 0.45 (inactive).
For GGUAAUGAGACGCGGUUUATT against Ina, the z-score is 0.202 (inactive).
Take CGCAUAUAUGUGUGUCGCCTT against Tmem125: the z-score is 0.256 (inactive).
The figure for GGUCACCAAGCAACACAAUTT against Fen1 is 2.56 (active); for GGACAUCAUGGACCUGAAGTT against Bmerb1 it is -0.582 (inactive).
The figure for GGUAACUUUGAACUGAUCCTT against 1700030J22Rik is -1.17 (inactive).
With GGGUUGCUACUCACAAUGUTT against Syngr2 the figure was 0.244 (inactive).
For the sequence GGAGCAGUGCAUUGAGACCTT against Adcy6, the z-score is 2.34 (active).
For GGGAAGAUGUGAUGUCUUUTT against Rab29, the z-score is -0.556 (inactive).
For the sequence GGGCAAACUCUAUAAUCAGTT against BC023105, the z-score is 0.337 (inactive).
GGAAUUAAACCAUUUCAGUTT against Zbtb44: the z-score is 1.28 (inactive).
Consider CGAGCUUAUGCUGAAACCATT against 3830417A13Rik, for which the z-score is -2.45 (active).
Regarding GCAGGUUCACGACACCAACTT against Sv2a, the z-score was -1.35 (inactive).
Take GGUAUAGCCACAGGUACAUTT against Phxr5: the z-score was -0.368 (inactive).
With GCAUAUGGCACCACAUUGUTT against Psg25 the figure was 0.0646 (inactive).
For the sequence GGUCAUCAGCUCUAUGAGCTT against Fry, the z-score was 0.0787 (inactive).
Turning to GGGUUGUUGAGACUUCCACTT against Hmbs, the z-score was 2.79 (active).
The figure for GGAUUUUGUUCUUCAUCCATT against Nedd4 is -0.142 (inactive); for CCCUAAGAGAGCCUAAAACTT against Serpina3c it is -1.12 (inactive); for GGUUUCAUUUGGAUUUGCATT against Glyr1 it is 0.491 (inactive).
Regarding CCAUCAAAGUCAUCGACGGTT against Birc6, the z-score was -0.427 (inactive).
